Assay results as given in paper PMC9911399, “Two distinct binding modes provide the RNA-binding protein RbFox with extraordinary sequence specificity”.
Numbering of substitutions follows the chain as printed; changes in the protein carry UniProt numbers. Whole data set: some 16,000 sequences, median “ka relative to ugcaugu” near 0.0091, cut for the highest 2% near 0.032. The sample as a whole holds a higher share of the highest values than the screen did.

T1: RBFOX1 RRM (Homo sapiens, UniProt Q9NWB1 109-208)
T1 sequence: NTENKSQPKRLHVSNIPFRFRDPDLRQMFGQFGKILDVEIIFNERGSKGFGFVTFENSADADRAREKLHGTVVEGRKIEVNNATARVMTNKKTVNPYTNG

B1: GUGCGUA (DNA:RNA)
RNA: GGGAGACCGGAAUUCAGAUUGUCCGUGCGUAUUAAAUCCCGUCGUAGCCACCA
DNA 1: CAATCTGAATTCCGGTCTCCC
DNA 2: TGGTGGCTACGACGGGATT
B2: CGUGGAA (DNA:RNA)
RNA: B1 RNA with G25C, U26G, G27U, C28G, U30A
DNA 1: CAATCTGAATTCCGGTCTCCC
DNA 2: TGGTGGCTACGACGGGATT
B3: CCCGACG (DNA:RNA)
RNA: GGGAGACCGGAAUUCAGAUUGUCCCCCGACGUUAAAUCCCGUCGUAGCCACCA
DNA 1: CAATCTGAATTCCGGTCTCCC
DNA 2: TGGTGGCTACGACGGGATT
B4: CGAGUCG (DNA:RNA)
RNA: B3 RNA with C26G, C27A, A29U
DNA 1: CAATCTGAATTCCGGTCTCCC
DNA 2: TGGTGGCTACGACGGGATT
B5: UCGCCGA (DNA:RNA)
RNA: B1 RNA with G25U, U26C, G29C, U30G
DNA 1: CAATCTGAATTCCGGTCTCCC
DNA 2: TGGTGGCTACGACGGGATT
B6: AAGUACG (DNA:RNA)
RNA: B3 RNA with C25A, C26A, C27G, G28U
DNA 1: CAATCTGAATTCCGGTCTCCC
DNA 2: TGGTGGCTACGACGGGATT
B7: GGGCAUU (DNA:RNA)
RNA: B1 RNA with U26G, G29A, A31U
DNA 1: CAATCTGAATTCCGGTCTCCC
DNA 2: TGGTGGCTACGACGGGATT
B8: GGGCAUA (DNA:RNA)
RNA: B1 RNA with U26G, G29A
DNA 1: CAATCTGAATTCCGGTCTCCC
DNA 2: TGGTGGCTACGACGGGATT
B9: GGGGCAU (DNA:RNA)
RNA: B1 RNA with U26G, C28G, G29C, U30A, A31U
DNA 1: CAATCTGAATTCCGGTCTCCC
DNA 2: TGGTGGCTACGACGGGATT
B10: CGGGCAU (DNA:RNA)
RNA: B3 RNA with C26G, C27G, A29C, C30A, G31U
DNA 1: CAATCTGAATTCCGGTCTCCC
DNA 2: TGGTGGCTACGACGGGATT
B11: GGGCAUG (DNA:RNA)
RNA: B1 RNA with U26G, G29A, A31G
DNA 1: CAATCTGAATTCCGGTCTCCC
DNA 2: TGGTGGCTACGACGGGATT
B12: GGGCAUC (DNA:RNA)
RNA: B1 RNA with U26G, G29A, A31C
DNA 1: CAATCTGAATTCCGGTCTCCC
DNA 2: TGGTGGCTACGACGGGATT
B13: CGCCCAU (DNA:RNA)
RNA: B3 RNA with C26G, G28C, A29C, C30A, G31U
DNA 1: CAATCTGAATTCCGGTCTCCC
DNA 2: TGGTGGCTACGACGGGATT
B14: AGCCGAC (DNA:RNA)
RNA: B1 RNA with G25A, U26G, G27C, U30A, A31C
DNA 1: CAATCTGAATTCCGGTCTCCC
DNA 2: TGGTGGCTACGACGGGATT
B15: UCGCCUU (DNA:RNA)
RNA: B1 RNA with G25U, U26C, G29C, A31U
DNA 1: CAATCTGAATTCCGGTCTCCC
DNA 2: TGGTGGCTACGACGGGATT
B16: GUCAGAA (DNA:RNA)
RNA: B1 RNA with G27C, C28A, U30A
DNA 1: CAATCTGAATTCCGGTCTCCC
DNA 2: TGGTGGCTACGACGGGATT
B17: GGAAGAA (DNA:RNA)
RNA: B1 RNA with U26G, G27A, C28A, U30A
DNA 1: CAATCTGAATTCCGGTCTCCC
DNA 2: TGGTGGCTACGACGGGATT
B18: GGGAGAA (DNA:RNA)
RNA: B1 RNA with U26G, C28A, U30A
DNA 1: CAATCTGAATTCCGGTCTCCC
DNA 2: TGGTGGCTACGACGGGATT
B19: GGAGAAA (DNA:RNA)
RNA: B3 RNA with C25G, C26G, C27A, C30A, G31A
DNA 1: CAATCTGAATTCCGGTCTCCC
DNA 2: TGGTGGCTACGACGGGATT
B20: GGGAAGA (DNA:RNA)
RNA: B1 RNA with U26G, C28A, G29A, U30G
DNA 1: CAATCTGAATTCCGGTCTCCC
DNA 2: TGGTGGCTACGACGGGATT
B21: CGGAAGA (DNA:RNA)
RNA: B3 RNA with C26G, C27G, G28A, C30G, G31A
DNA 1: CAATCTGAATTCCGGTCTCCC
DNA 2: TGGTGGCTACGACGGGATT
B22: ACUGGCG (DNA:RNA)
RNA: B3 RNA with C25A, C27U, A29G
DNA 1: CAATCTGAATTCCGGTCTCCC
DNA 2: TGGTGGCTACGACGGGATT
B23: CAGGCCG (DNA:RNA)
RNA: B3 RNA with C26A, C27G, A29C
DNA 1: CAATCTGAATTCCGGTCTCCC
DNA 2: TGGTGGCTACGACGGGATT
B24: GCUGGUC (DNA:RNA)
RNA: B1 RNA with U26C, G27U, C28G, A31C
DNA 1: CAATCTGAATTCCGGTCTCCC
DNA 2: TGGTGGCTACGACGGGATT
B25: GCUUGUC (DNA:RNA)
RNA: B1 RNA with U26C, G27U, C28U, A31C
DNA 1: CAATCTGAATTCCGGTCTCCC
DNA 2: TGGTGGCTACGACGGGATT
B26: GCUCUUG (DNA:RNA)
RNA: B1 RNA with U26C, G27U, G29U, A31G
DNA 1: CAATCTGAATTCCGGTCTCCC
DNA 2: TGGTGGCTACGACGGGATT
B27: GCUUGAA (DNA:RNA)
RNA: B1 RNA with U26C, G27U, C28U, U30A
DNA 1: CAATCTGAATTCCGGTCTCCC
DNA 2: TGGTGGCTACGACGGGATT
B28: GCUUGAG (DNA:RNA)
RNA: B3 RNA with C25G, C27U, G28U, A29G, C30A
DNA 1: CAATCTGAATTCCGGTCTCCC
DNA 2: TGGTGGCTACGACGGGATT
B29: CGUUGAG (DNA:RNA)
RNA: B3 RNA with C26G, C27U, G28U, A29G, C30A
DNA 1: CAATCTGAATTCCGGTCTCCC
DNA 2: TGGTGGCTACGACGGGATT
B30: GCCGCGC (DNA:RNA)
RNA: B3 RNA with C25G, A29C, C30G, G31C
DNA 1: CAATCTGAATTCCGGTCTCCC
DNA 2: TGGTGGCTACGACGGGATT
B31: GCGCUUG (DNA:RNA)
RNA: B1 RNA with U26C, G29U, A31G
DNA 1: CAATCTGAATTCCGGTCTCCC
DNA 2: TGGTGGCTACGACGGGATT
B32: CCGCUGG (DNA:RNA)
RNA: B3 RNA with C27G, G28C, A29U, C30G
DNA 1: CAATCTGAATTCCGGTCTCCC
DNA 2: TGGTGGCTACGACGGGATT
B33: GCGCUGG (DNA:RNA)
RNA: B1 RNA with U26C, G29U, U30G, A31G
DNA 1: CAATCTGAATTCCGGTCTCCC
DNA 2: TGGTGGCTACGACGGGATT
B34: GCUCGUC (DNA:RNA)
RNA: B1 RNA with U26C, G27U, A31C
DNA 1: CAATCTGAATTCCGGTCTCCC
DNA 2: TGGTGGCTACGACGGGATT
B35: CGCGCGC (DNA:RNA)
RNA: B3 RNA with C26G, A29C, C30G, G31C
DNA 1: CAATCTGAATTCCGGTCTCCC
DNA 2: TGGTGGCTACGACGGGATT

target: T1, RBFOX1 RRM; assay: EMSA; HiTS-Eq, 1 nM pool, 10 min; buffer printed only for the single-RNA assays: 10 mM Tris pH 7.5, 150 mM NaCl, 3.4 mM EDTA, 0.001% NP-40, 30 C; details: tags: His6 N-terminal (pET28a); label: 5' 32P
Method in brief: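 Purified wild-type or mutant RbFox RRM at increasing concentrations was equilibrated with 1 nM of 5′-radiolabelled RNA carrying 7 randomized nucleotides for 10 min in 50 µL. Unbound RNA was separated by 8% native PAGE and sequenced. Relative association constants came from read-count changes of each RNA species compared with the control reaction, normalised to the cognate motif.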

| Binder | binding signal |
| --- | --- |
| B1 | 0.0121 KA relative to UGCAUGU |
| B2 | 0.0142 KA relative to UGCAUGU |
| B3 | 0.0192 KA relative to UGCAUGU |
| B4 | 0.0112 KA relative to UGCAUGU |
| B5 | 0.0122 KA relative to UGCAUGU |
| B6 | 0.0114 KA relative to UGCAUGU |
| B7 | 0.0157 KA relative to UGCAUGU |
| B8 | 0.0114 KA relative to UGCAUGU |
| B9 | 0.0283 KA relative to UGCAUGU |
| B10 | 0.0317 KA relative to UGCAUGU |
| B11 | 0.519 KA relative to UGCAUGU |
| B12 | 0.0179 KA relative to UGCAUGU |
| B13 | 0.00281 KA relative to UGCAUGU |
| B14 | 0.00754 KA relative to UGCAUGU |
| B15 | 0.0126 KA relative to UGCAUGU |
| B16 | 0.0136 KA relative to UGCAUGU |
| B17 | 0.0149 KA relative to UGCAUGU |
| B18 | 0.0327 KA relative to UGCAUGU |

| Binder | binding signal |
| --- | --- |
| B19 | 0.0138 KA relative to UGCAUGU |
| B20 | 0.0349 KA relative to UGCAUGU |
| B21 | 0.0191 KA relative to UGCAUGU |
| B22 | 0.0166 KA relative to UGCAUGU |
| B23 | 0.00997 KA relative to UGCAUGU |
| B24 | 0.0255 KA relative to UGCAUGU |
| B25 | 0.0386 KA relative to UGCAUGU |
| B26 | 0.014 KA relative to UGCAUGU |
| B27 | 0.0288 KA relative to UGCAUGU |
| B28 | 0.0353 KA relative to UGCAUGU |
| B29 | 0.0235 KA relative to UGCAUGU |
| B30 | 0.0197 KA relative to UGCAUGU |
| B31 | 0.0323 KA relative to UGCAUGU |
| B32 | 0.0189 KA relative to UGCAUGU |
| B33 | 0.0322 KA relative to UGCAUGU |
| B34 | 0.0303 KA relative to UGCAUGU |
| B35 | 0.0126 KA relative to UGCAUGU |
